Test systems include DU-145 prostate; K-562 leukemia; MALME-3M melanoma; MDA-MB-231 breast; RXF 393 renal; SF-268 CNS; SF-295 CNS; SF-539 CNS; UACC-257 melanoma; M14 melanoma.
What all share (assay): NCI-60 one-dose screen, 48 h (100 = growth as untreated, 0 = no growth, -100 = all killed)
Details in all cases: 10 µM unless noted

About 83,000 compounds went through this panel and 20% of them were active in at least one assay; those are over-represented in the sample as a whole.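 96-well plates, one dose, 48 hours. Percent growth reported; active if below 10.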 A number with no mark means an inactive call. The source made the active and inactive calls.

`O=C1NC(=O)c2c1c1c3ccccc3ccc1c1[nH]c3ccc(Br)cc3c21`: the growth with DU-145 prostate was 22.5%; with K-562 leukemia, 13.3%; in the experiment on MALME-3M melanoma it was -10.7% (active); with MDA-MB-231 breast it was 27.5%; with RXF 393 renal, 11.6%; in the experiment on SF-268 CNS, 14%. Moreover, the growth with SF-295 CNS is 24.3%; in the experiment with SF-539 CNS, 23.1%; in the experiment on UACC-257 melanoma it was 51.9%; in the experiment on M14 melanoma it was 15.5%.

With `Cc1nnc(NC(=O)c2nc(S(=O)(=O)Cc3ccc(F)cc3)ncc2Cl)s1`, the growth in the experiment on DU-145 prostate was 88.2%; with K-562 leukemia, -23.8% (active); with MALME-3M melanoma, -12.9% (active); in the experiment on MDA-MB-231 breast, 66%; in the experiment with RXF 393 renal, 87.3%; with SF-268 CNS, 90.5%. Also, the growth in the experiment on SF-295 CNS was 99.5%; in the experiment on SF-539 CNS, 83.8%; in the experiment on UACC-257 melanoma it was 40.6%; in the experiment on M14 melanoma it was 83.8%.

On to `CC1Cc2c(Cl)ncnc2N(C)c2ccc(F)cc21` (stereo not given), for which the growth in the experiment on DU-145 prostate is 110%; in the experiment with K-562 leukemia it was 99.5%; in the experiment with MALME-3M melanoma, 91.3%; with MDA-MB-231 breast it was 98.9%; with RXF 393 renal it was 104%; with SF-268 CNS, 93.8%. The growth in the experiment with SF-295 CNS was 91.2%; in the experiment with SF-539 CNS, 97.5%; in the experiment with UACC-257 melanoma, 70.3%; in the experiment with M14 melanoma it was 91.5%.

As for `C[C@H](NC(=O)[C@@H](C)N)[C@H](Oc1ccc2c(cnn2-c2ccc(F)cc2)c1)c1ccc2c(c1)OCCO2`, the growth in the experiment on DU-145 prostate is 55.4%; with K-562 leukemia, -3.32% (active); in the experiment on MALME-3M melanoma, -24.7% (active); with MDA-MB-231 breast it was 42.5%; in the experiment on RXF 393 renal, 62%; with SF-268 CNS it was 42.5%. The growth is 77% in the experiment with SF-295 CNS, 74% with SF-539 CNS, 63.9% in the experiment on UACC-257 melanoma and -69.6% (active) in the experiment with M14 melanoma.

In the case of `CC(C)N1CCN(Cc2ccc3c(NNC(=O)c4ccccc4)nc4cc(F)ccc4n23)CC1`, the growth was 30.8% with DU-145 prostate; 15.7% with K-562 leukemia; 25% in the experiment on MALME-3M melanoma; 43.1% in the experiment on MDA-MB-231 breast; 37.7% in the experiment with RXF 393 renal; 24.1% in the experiment with SF-268 CNS. For the same compound, the growth is 16.5% with SF-295 CNS, 10.5% in the experiment with SF-539 CNS, 12.4% with UACC-257 melanoma and 6.58% (active) in the experiment with M14 melanoma.

Regarding `CN(C)CCNC(=O)c1cccc(-c2cnc3ccc(-c4ccc5c(c4)OCO5)nn23)c1`, the growth with DU-145 prostate was 66.5%; in the experiment on K-562 leukemia it was 1.77% (active); in the experiment with MALME-3M melanoma, 88.7%; in the experiment with MDA-MB-231 breast, 77.9%; with RXF 393 renal it was 42.3%; with SF-268 CNS it was 76.7%. For the same compound, the growth with SF-295 CNS is 106%; with SF-539 CNS it was 66.9%; in the experiment with UACC-257 melanoma, 108%; in the experiment on M14 melanoma it was 67.7%.

On to `Clc1ccc2c(c1)N(c1ncnc3ccc(-c4cnc5[nH]ncc5c4)cc13)CC2`, for which the growth in the experiment on DU-145 prostate is 22.4%; in the experiment on K-562 leukemia it was 51.1%; in the experiment on MALME-3M melanoma, 40.2%; with MDA-MB-231 breast, 27.3%; in the experiment on RXF 393 renal, -10.5% (active); with SF-268 CNS it was 35.1%. The growth in the experiment on SF-295 CNS is 23.1%; in the experiment on SF-539 CNS it was 24.9%; with UACC-257 melanoma it was 44.3%; with M14 melanoma it was 43.4%.

As to `Nc1ncnc2c1N=C(c1ccc(Cl)cc1)CC(c1ccc3c(c1)OCO3)N2` (stereo not given), the growth was 109% in the experiment on DU-145 prostate; 71.3% with K-562 leukemia; 116% with MALME-3M melanoma; 88.6% in the experiment with MDA-MB-231 breast; 80.9% in the experiment with RXF 393 renal; 91.1% in the experiment on SF-268 CNS. Also, the growth in the experiment on SF-295 CNS was 128%; with SF-539 CNS it was 88.3%; in the experiment with UACC-257 melanoma, 110%; in the experiment with M14 melanoma, 118%.

As for `c1cc2[nH]ncc2cc1-c1nc2ccc3[nH]ncc3c2c2c1CCCC2`, the growth in the experiment on DU-145 prostate was 23.3%; with K-562 leukemia, 15.3%; in the experiment on MALME-3M melanoma, 12.1%; with MDA-MB-231 breast it was 31.1%; in the experiment with RXF 393 renal, -15.8% (active); in the experiment with SF-268 CNS it was 25.1%. Also, the growth was 19.4% with SF-295 CNS, -7.82% (active) with SF-539 CNS, 20.2% in the experiment on UACC-257 melanoma and 2.16% (active) with M14 melanoma.

In the case of `COc1ccc(-c2ccc3cnc4sc(-c5ccc(OC)cc5)nc4c3n2)cc1`, the growth in the experiment on DU-145 prostate was 107%; in the experiment on K-562 leukemia it was 96.6%; with MALME-3M melanoma it was 111%; in the experiment with MDA-MB-231 breast, 89.6%; in the experiment on RXF 393 renal, 107%; in the experiment on SF-268 CNS it was 95.4%. Besides, the growth in the experiment on SF-295 CNS was 100%; in the experiment with SF-539 CNS it was 91.5%; in the experiment on UACC-257 melanoma it was 106%; in the experiment with M14 melanoma, 115%.

Consider `Cc1nc2sc(C(=O)Nc3cccc(Cl)c3C)c(N)c2cc1C(=O)c1ccccc1`, for which the growth is 11% in the experiment with DU-145 prostate; 13.5% with K-562 leukemia; 25% with MALME-3M melanoma; 39% with MDA-MB-231 breast; 3.56% (active) with RXF 393 renal; 29.2% in the experiment with SF-268 CNS. The growth was 1.83% (active) in the experiment with SF-295 CNS, -7.44% (active) with SF-539 CNS, 63.3% in the experiment with UACC-257 melanoma and 6.11% (active) in the experiment with M14 melanoma.

With `CN1C(=O)N(C)C2Nn3c(s/c(=C\c4ccc(C(F)(F)F)cc4)c3=O)=NC21` (stereo not given), the growth is 109% with DU-145 prostate; 93.3% in the experiment on K-562 leukemia; 107% in the experiment with MALME-3M melanoma; 91.7% in the experiment with MDA-MB-231 breast; 95.7% in the experiment on RXF 393 renal; 96.9% in the experiment on SF-268 CNS. Also, the growth is 101% with SF-295 CNS, 97.3% in the experiment with SF-539 CNS, 111% with UACC-257 melanoma and 110% in the experiment on M14 melanoma.

Consider `O=C1COCCN1c1ccc(Nc2nc(Cl)nc(OCc3cn(Cc4ccccc4)nn3)n2)cc1`, for which the growth in the experiment with DU-145 prostate was 90.5%; in the experiment with K-562 leukemia it was 33.2%; in the experiment on MALME-3M melanoma it was 96.1%; with MDA-MB-231 breast, 95.4%; in the experiment on RXF 393 renal, 90.7%; with SF-268 CNS it was 80.9%. The growth in the experiment on SF-295 CNS was 102%; with SF-539 CNS, 98.2%; with UACC-257 melanoma it was 84.4%; with M14 melanoma it was 76.1%.

Take `Cc1ccc(-c2csc(NC(=O)CN3CCN(c4cc5c(cc4F)c(=O)c(C(=O)O)cn5C4CC4)CC3)n2)cc1`: the growth in the experiment on DU-145 prostate was 13.1%; in the experiment on K-562 leukemia it was 9.66% (active); in the experiment with MALME-3M melanoma it was -2.34% (active); in the experiment on MDA-MB-231 breast it was 6.47% (active); in the experiment on RXF 393 renal it was 27.2%; in the experiment with SF-268 CNS, 23.2%. In addition, the growth in the experiment on SF-295 CNS is -2.97% (active); with SF-539 CNS it was 23.7%; with UACC-257 melanoma, -12.9% (active); in the experiment with M14 melanoma it was 23%.

As to `O=[N+]([O-])c1ccc(S(=O)(=O)N2CCN(C3=NS(=O)(=O)c4ccccc4N3c3ccccc3)CC2)cc1`, the growth with DU-145 prostate was 117%; in the experiment with K-562 leukemia, 84.9%; with MALME-3M melanoma it was 106%; in the experiment with MDA-MB-231 breast, 99.2%; in the experiment with RXF 393 renal, 91.7%; with SF-268 CNS, 101%. The growth in the experiment with SF-295 CNS is 91.2%; in the experiment on SF-539 CNS, 103%; in the experiment on UACC-257 melanoma, 101%; in the experiment with M14 melanoma, 113%.

The record behind these values is PubChem BioAssay (NCI).
